# Source: ChEMBL document CHEMBL2218924, “A broad activity screen in support of a chemogenomic map for kinase signalling research and drug discovery” (Biochem J, 2013)
# Assays:
# [1] = biological target: Death-associated protein kinase 1 (Homo sapiens) (UniProt P53355); settings: at 10 µM
# [2] = biological target: Death-associated protein kinase 2 (Homo sapiens) (UniProt Q9UIK4); settings: at 1 µM
# [3] = biological target: T1, Serine/threonine-protein kinase DCLK2 (Homo sapiens) (UniProt Q8N568); settings: at 1 µM
# T1 sequence (whole entry): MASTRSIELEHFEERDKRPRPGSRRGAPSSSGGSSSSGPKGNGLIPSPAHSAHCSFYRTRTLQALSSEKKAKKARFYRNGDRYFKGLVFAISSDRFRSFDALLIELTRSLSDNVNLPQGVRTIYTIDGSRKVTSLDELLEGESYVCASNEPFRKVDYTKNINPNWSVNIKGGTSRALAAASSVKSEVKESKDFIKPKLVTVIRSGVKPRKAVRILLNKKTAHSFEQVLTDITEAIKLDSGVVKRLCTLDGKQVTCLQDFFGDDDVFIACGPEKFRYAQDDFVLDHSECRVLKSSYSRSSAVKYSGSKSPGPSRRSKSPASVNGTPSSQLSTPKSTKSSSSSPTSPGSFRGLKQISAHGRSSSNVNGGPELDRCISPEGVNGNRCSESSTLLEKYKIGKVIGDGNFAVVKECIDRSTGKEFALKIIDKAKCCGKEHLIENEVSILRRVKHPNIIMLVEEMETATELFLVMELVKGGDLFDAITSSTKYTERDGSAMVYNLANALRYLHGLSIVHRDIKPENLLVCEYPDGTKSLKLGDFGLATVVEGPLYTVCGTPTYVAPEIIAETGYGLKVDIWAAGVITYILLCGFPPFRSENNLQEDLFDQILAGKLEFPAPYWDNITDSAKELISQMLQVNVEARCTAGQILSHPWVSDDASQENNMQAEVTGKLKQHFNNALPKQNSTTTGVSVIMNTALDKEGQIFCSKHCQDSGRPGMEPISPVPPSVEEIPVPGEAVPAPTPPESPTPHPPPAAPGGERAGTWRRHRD
# [4] = biological target: T1, Serine/threonine-protein kinase DCLK2 (Homo sapiens); settings: at 10 µM
# [5] = biological target: T2, Serine/threonine-protein kinase 17A (Homo sapiens) (UniProt Q9UEE5); settings: at 1 µM
# T2 sequence (whole entry): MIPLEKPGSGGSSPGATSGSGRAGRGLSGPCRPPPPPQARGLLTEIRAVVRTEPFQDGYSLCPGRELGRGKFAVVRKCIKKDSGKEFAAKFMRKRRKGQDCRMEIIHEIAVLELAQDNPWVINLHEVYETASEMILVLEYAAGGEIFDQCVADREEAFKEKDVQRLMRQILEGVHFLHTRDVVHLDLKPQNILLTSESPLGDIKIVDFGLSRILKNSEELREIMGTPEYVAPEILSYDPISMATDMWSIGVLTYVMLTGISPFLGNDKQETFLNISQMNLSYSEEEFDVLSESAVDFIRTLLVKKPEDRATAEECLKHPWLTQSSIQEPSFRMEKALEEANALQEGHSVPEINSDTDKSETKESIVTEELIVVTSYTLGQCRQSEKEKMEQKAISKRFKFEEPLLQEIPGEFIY
# [6] = biological target: T2, Serine/threonine-protein kinase 17A (Homo sapiens); settings: at 10 µM
# [7] = biological target: T3, Dual specificity tyrosine-phosphorylation-regulated kinase 2 (Homo sapiens) (UniProt Q92630); settings: at 1 µM
# T3 sequence (whole entry): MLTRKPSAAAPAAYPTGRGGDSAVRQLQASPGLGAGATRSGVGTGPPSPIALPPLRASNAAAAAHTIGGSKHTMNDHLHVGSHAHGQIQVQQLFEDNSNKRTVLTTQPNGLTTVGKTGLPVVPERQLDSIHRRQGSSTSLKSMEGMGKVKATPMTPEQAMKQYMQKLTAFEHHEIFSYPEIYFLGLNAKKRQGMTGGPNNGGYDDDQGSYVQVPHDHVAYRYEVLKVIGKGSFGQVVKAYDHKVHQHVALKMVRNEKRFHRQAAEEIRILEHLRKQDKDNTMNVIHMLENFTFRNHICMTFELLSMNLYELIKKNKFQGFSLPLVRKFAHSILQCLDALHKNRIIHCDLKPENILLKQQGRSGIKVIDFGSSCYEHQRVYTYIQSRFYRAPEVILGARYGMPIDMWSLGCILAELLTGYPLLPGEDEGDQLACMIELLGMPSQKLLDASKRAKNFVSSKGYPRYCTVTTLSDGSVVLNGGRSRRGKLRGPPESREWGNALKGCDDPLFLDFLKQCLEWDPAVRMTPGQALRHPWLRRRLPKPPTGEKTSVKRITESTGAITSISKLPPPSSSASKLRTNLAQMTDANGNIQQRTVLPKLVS
# [8] = biological target: T3, Dual specificity tyrosine-phosphorylation-regulated kinase 2 (Homo sapiens); settings: at 10 µM
# [9] = biological target: Epidermal growth factor receptor (Homo sapiens) (UniProt P00533); settings: at 1 µM
# [10] = biological target: Epidermal growth factor receptor (Homo sapiens) (UniProt P00533); settings: at 10 µM
# [11] = biological target: T4, Ephrin type-A receptor 1 (Homo sapiens) (UniProt P21709); settings: at 1 µM
# T4 sequence (whole entry): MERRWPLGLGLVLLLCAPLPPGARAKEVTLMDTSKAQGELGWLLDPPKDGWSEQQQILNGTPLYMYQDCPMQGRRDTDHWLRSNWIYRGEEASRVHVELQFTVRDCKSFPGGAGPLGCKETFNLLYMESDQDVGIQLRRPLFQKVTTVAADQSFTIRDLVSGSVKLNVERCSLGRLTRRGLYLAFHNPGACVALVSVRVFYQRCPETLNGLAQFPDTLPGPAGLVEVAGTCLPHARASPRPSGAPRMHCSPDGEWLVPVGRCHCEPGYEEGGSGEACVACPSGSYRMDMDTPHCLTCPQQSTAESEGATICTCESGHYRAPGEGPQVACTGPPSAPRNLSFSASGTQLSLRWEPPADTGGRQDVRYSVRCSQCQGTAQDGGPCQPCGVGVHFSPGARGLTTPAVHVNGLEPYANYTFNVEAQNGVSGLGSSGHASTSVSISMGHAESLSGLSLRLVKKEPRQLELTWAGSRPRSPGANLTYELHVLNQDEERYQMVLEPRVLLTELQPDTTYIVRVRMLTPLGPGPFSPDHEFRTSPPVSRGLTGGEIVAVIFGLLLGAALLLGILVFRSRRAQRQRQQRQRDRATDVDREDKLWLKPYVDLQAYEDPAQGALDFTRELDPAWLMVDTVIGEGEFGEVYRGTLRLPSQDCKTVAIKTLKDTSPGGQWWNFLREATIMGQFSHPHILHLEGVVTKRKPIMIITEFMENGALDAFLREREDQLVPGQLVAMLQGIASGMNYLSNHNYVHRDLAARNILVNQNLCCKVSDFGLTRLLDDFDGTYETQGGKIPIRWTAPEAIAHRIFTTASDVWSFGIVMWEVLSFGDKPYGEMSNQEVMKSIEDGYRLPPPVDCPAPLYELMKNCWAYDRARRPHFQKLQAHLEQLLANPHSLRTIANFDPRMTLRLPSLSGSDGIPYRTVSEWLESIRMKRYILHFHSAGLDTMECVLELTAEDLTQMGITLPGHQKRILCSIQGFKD
# [12] = biological target: Death-associated protein kinase 2 (Homo sapiens) (UniProt Q9UIK4); settings: at 10 µM
# [13] = biological target: T5, Discoidin domain-containing receptor 2 (Homo sapiens) (UniProt Q16832); settings: at 10 µM
# T5 sequence (whole entry): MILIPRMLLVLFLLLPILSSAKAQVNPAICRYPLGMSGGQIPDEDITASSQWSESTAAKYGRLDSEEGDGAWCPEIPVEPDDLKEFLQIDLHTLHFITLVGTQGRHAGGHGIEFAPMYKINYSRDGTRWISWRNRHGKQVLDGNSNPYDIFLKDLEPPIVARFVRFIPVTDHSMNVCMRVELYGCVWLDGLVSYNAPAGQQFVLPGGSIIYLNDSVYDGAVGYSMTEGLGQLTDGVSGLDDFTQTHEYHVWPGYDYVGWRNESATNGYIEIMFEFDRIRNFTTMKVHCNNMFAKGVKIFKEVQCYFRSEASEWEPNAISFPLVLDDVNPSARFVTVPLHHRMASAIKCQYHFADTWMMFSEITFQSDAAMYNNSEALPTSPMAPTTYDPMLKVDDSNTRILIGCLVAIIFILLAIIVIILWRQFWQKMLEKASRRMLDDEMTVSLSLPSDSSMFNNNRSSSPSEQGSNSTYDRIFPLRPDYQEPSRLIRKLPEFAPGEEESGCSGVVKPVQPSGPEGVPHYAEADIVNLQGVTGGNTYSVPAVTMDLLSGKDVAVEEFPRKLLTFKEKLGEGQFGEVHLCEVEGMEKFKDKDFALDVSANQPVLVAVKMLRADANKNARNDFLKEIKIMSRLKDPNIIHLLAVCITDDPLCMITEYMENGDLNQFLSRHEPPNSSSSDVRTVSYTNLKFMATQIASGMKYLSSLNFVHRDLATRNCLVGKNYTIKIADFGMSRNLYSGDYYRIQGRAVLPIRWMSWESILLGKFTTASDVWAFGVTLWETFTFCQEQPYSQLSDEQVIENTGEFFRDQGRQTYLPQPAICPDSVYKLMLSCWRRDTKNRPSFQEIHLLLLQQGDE
# [14] = biological target: T4, Ephrin type-A receptor 1 (Homo sapiens); settings: at 10 µM
# [15] = biological target: Ephrin type-A receptor 2 (Homo sapiens) (UniProt P29317); settings: at 1 µM
# [16] = biological target: Ephrin type-A receptor 2 (Homo sapiens) (UniProt P29317); settings: at 10 µM
# [17] = biological target: T6, Ephrin type-A receptor 3 (Homo sapiens) (UniProt P29320); settings: at 1 µM
# T6 sequence (whole entry): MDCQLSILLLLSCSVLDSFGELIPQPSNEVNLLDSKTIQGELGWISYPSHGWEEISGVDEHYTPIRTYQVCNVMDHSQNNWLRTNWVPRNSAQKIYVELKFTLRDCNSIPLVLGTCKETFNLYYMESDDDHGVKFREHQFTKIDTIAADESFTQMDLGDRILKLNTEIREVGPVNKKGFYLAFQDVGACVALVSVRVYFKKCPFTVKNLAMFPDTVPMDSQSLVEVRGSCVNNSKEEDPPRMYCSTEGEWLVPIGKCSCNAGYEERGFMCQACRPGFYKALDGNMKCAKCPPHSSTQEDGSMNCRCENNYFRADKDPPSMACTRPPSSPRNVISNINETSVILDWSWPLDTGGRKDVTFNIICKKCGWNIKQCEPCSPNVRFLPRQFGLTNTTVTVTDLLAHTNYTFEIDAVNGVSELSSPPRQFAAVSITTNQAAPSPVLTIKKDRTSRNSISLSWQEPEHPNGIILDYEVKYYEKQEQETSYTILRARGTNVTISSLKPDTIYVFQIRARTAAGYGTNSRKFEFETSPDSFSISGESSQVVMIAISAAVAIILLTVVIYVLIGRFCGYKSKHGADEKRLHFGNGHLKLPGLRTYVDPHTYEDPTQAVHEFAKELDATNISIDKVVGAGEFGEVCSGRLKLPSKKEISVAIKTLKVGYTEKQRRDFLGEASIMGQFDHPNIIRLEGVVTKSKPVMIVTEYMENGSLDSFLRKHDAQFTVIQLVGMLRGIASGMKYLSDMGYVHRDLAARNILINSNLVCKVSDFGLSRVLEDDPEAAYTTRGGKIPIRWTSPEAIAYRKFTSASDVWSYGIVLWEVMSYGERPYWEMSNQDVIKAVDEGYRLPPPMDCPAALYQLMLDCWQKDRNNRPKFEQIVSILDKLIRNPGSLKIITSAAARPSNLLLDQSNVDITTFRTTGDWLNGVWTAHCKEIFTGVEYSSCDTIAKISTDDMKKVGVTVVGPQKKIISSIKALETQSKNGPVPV
# [18] = biological target: T5, Discoidin domain-containing receptor 2 (Homo sapiens); settings: at 1 µM
# [19] = biological target: T7, Myotonin-protein kinase (Homo sapiens) (UniProt Q09013); settings: at 1 µM
# T7 sequence (whole entry): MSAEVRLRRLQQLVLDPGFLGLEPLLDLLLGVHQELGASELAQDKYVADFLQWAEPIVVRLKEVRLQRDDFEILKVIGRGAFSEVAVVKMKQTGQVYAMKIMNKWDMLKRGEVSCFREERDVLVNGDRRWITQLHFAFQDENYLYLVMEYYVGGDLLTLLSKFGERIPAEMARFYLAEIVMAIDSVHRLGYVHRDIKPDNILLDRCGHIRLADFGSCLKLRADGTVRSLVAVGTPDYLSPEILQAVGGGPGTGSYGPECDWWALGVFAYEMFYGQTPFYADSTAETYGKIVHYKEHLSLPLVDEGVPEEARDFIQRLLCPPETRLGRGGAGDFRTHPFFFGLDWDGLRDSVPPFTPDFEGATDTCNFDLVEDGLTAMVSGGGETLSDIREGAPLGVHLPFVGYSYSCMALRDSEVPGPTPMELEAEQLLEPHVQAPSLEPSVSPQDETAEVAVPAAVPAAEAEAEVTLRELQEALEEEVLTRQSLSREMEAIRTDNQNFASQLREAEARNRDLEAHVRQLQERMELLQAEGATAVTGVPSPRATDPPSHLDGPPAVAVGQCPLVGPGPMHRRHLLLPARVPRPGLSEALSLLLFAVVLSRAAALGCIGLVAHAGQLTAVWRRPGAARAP
# [20] = biological target: T7, Myotonin-protein kinase (Homo sapiens); settings: at 10 µM
# Sequence of Death-associated protein kinase 1 (Homo sapiens) (P53355 whole entry, looked up): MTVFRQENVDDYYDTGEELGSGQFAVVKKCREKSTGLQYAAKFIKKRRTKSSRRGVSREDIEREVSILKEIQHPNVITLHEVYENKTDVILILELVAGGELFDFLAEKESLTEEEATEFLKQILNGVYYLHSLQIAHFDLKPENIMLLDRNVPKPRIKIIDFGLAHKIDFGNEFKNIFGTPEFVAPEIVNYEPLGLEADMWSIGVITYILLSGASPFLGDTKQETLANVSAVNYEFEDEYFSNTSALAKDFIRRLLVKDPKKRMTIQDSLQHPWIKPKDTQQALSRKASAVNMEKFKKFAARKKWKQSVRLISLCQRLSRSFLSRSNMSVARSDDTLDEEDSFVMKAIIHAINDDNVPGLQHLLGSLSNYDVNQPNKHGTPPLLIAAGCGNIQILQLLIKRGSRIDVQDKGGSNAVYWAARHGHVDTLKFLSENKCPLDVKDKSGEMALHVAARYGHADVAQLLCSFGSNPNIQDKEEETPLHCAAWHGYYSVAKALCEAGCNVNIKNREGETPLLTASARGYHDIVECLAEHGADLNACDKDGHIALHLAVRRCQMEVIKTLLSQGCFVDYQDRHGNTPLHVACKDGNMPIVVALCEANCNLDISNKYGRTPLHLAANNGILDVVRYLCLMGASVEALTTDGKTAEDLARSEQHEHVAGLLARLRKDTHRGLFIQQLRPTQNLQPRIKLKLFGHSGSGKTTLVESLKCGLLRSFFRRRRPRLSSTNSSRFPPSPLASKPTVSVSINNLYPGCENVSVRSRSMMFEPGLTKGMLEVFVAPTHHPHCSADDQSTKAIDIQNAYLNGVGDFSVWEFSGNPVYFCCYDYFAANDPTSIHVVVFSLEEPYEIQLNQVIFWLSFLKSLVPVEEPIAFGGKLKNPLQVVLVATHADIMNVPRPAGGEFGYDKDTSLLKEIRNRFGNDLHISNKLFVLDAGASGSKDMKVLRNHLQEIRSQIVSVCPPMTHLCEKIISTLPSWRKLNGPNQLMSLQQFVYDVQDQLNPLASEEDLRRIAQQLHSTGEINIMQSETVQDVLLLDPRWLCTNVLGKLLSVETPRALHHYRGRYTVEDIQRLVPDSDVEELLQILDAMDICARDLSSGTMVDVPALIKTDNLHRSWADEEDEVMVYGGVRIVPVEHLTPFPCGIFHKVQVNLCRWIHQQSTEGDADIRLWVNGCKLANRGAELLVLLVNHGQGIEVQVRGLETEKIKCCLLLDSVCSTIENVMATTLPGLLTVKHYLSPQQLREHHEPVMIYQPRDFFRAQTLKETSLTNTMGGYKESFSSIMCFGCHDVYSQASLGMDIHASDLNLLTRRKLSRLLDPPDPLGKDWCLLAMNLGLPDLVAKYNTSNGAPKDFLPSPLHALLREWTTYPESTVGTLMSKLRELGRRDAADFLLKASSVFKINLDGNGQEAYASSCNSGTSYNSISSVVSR
# Sequence of Death-associated protein kinase 2 (Homo sapiens) (Q9UIK4 whole entry, looked up, the tested form may be a part): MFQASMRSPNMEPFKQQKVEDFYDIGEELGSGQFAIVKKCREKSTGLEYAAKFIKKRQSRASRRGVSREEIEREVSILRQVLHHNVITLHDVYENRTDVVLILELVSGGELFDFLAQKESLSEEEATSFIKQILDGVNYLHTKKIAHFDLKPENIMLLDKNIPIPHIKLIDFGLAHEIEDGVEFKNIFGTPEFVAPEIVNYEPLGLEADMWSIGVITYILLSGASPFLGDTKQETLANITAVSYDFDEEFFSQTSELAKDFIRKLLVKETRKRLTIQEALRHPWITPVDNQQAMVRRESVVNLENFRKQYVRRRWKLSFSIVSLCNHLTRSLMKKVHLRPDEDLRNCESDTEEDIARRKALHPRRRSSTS
# Sequence of Ephrin type-A receptor 2 (Homo sapiens) (P29317 whole entry): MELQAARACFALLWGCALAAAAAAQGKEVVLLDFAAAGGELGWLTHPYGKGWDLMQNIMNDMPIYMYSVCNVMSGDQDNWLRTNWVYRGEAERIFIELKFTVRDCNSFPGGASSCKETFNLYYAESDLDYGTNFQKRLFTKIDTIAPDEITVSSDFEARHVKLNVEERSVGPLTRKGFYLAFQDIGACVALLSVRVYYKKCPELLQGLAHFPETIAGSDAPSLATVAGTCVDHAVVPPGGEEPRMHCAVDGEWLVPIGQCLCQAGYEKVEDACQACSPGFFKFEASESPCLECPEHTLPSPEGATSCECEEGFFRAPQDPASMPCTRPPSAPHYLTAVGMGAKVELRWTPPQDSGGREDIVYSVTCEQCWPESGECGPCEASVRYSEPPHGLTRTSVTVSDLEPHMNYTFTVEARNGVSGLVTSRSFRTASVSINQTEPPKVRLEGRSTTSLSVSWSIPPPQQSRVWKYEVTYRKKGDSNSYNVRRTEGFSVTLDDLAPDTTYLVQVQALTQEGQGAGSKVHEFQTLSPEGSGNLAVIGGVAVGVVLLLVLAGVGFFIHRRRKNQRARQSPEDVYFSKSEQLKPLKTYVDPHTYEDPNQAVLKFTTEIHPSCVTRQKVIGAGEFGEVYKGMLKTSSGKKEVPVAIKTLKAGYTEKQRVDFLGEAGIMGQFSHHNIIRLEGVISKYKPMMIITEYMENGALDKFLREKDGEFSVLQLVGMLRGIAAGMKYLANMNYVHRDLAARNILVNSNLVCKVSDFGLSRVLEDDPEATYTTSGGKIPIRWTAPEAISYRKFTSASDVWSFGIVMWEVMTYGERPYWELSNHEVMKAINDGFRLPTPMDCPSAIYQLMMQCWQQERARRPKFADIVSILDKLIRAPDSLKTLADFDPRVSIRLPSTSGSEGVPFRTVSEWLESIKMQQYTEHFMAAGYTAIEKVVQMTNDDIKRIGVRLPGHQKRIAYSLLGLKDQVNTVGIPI
# Sequence of Epidermal growth factor receptor (Homo sapiens) (P00533 whole entry): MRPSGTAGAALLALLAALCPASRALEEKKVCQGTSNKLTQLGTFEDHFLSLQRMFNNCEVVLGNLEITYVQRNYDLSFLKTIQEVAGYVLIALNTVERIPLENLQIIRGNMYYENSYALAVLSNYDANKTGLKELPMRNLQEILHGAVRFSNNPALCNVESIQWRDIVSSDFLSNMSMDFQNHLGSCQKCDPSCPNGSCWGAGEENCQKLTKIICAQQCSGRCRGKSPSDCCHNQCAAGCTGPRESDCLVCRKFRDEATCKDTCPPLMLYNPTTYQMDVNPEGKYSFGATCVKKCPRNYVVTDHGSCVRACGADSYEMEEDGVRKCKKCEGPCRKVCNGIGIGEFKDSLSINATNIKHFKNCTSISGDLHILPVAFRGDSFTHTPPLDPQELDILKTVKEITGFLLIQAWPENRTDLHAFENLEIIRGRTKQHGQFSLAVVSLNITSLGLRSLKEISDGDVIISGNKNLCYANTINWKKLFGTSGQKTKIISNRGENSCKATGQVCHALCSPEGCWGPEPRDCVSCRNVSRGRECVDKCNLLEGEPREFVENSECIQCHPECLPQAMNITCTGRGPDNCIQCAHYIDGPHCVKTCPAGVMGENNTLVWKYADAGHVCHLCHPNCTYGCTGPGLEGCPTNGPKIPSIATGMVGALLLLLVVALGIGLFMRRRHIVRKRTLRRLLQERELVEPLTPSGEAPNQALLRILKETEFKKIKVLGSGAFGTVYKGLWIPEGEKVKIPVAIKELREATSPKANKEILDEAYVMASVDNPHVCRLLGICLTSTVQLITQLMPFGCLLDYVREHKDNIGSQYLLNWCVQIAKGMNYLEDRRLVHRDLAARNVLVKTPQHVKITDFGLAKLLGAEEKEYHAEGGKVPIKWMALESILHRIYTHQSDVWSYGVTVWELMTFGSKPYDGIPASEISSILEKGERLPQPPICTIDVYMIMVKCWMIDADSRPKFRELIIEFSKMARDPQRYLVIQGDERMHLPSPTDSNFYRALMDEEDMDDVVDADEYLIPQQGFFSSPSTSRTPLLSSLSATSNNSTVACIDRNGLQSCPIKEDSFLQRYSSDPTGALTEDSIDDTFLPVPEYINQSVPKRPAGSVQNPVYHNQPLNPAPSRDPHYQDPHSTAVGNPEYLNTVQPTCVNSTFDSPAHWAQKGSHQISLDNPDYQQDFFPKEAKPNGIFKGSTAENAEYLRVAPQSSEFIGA
SMILES,residual activity [1] [%],residual activity [2] [%],residual activity [3] [%],residual activity [4] [%],residual activity [5] [%],residual activity [6] [%],residual activity [7] [%],residual activity [8] [%],residual activity [9] [%],residual activity [10] [%],residual activity [11] [%],residual activity [12] [%],residual activity [13] [%],residual activity [14] [%],residual activity [15] [%],residual activity [16] [%],residual activity [17] [%],residual activity [18] [%],residual activity [19] [%],residual activity [20] [%]
Oc1cccc(-c2nc(N3CCOCC3)c3oc4ncccc4c3n2)c1,76,93,94,65,116,86,94,98,119,119,91,,,,,,,,,
NC(=O)Nc1sc(-c2ccc(F)cc2)cc1C(N)=O,70,95,96,78,69,39,,,,,9,64,40,6,32,4,80,,,
O=C(NC(NC(=S)Nc1ccc(F)c([N+](=O)[O-])c1)C(Cl)(Cl)Cl)C(c1ccccc1)c1ccccc1 (stereo not given),71,95,136,86,,,98,100,,,104,78,90,92,,,,102,71,
O=C(O)/C=C/c1cc(Br)c(Br)c(Br)c1Br,62,91,98,68,79,39,92,38,,,104,39,95,91,,,101,93,93,76
Nc1nc(Nc2ccc(S(N)(=O)=O)cc2)nn1C(=O)c1c(F)cccc1F,96,97,68,25,77,47,,,,,58,77,,6,,39,,,,
Cn1c2ccccc2c2c3c(c4c5ccccc5n(CCC#N)c4c21)CNC3=O,73,93,56,60,36,36,76,66,,,,105,,,,,,,121,114
NC(=O)c1ccc(-c2nc(-c3ccc4c(c3)OCCO4)c(-c3ccccn3)[nH]2)cc1,78,,,,89,,,,,,,,97,,,,100,98,93,97
